PI4K2A block: PI4K2A (human) kinase inhibition; Q9BTU6; purified PI4K2A, ADP-Glo luminescence, 1 h; hits give low values; activity change, negative = inhibition, % at 76.9 µM; 420,000 tested, 0.13% active; in the data active = activity change below about -50%; inconclusive = mostly about -30% to -49%;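 also: -100% = wells without enzyme as full effect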
Target sequence (Q9BTU6 whole entry, looked up): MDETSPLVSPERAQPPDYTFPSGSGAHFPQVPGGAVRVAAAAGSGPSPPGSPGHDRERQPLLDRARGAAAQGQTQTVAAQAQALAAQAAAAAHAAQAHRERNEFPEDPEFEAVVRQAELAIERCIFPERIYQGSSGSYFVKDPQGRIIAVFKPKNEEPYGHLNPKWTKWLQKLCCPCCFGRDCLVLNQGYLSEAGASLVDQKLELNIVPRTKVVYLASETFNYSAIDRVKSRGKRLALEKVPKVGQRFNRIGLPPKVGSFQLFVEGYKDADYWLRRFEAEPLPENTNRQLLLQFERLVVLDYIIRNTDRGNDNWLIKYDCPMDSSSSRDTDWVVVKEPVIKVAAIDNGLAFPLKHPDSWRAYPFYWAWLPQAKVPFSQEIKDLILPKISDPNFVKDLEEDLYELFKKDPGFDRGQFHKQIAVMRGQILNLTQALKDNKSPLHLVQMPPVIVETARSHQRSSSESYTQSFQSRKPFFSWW
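ADP-Glo luminescence measured ADP generated by PI4K2A enzyme (4 ug/mL before mixing) with 1.2 mM PI substrate (pre-mix) and 300 microM ATP (pre-mix). Tris pH7.5 buffer with MgCl2, Triton X-100; 1 h reaction at ambient temperature.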
pAkt inh: inhibitors of Akt phosphorylation; Neuro2A IGF-stimulated pAkt S473 HTRF, 20 min; hits give low values; activity change, % for hits at 50 µM; 360,000 tested, 0.32% active; in the data active = activity change below about -80%; inconclusive = mostly about -51% to -80%
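Single-point screen (50 µM final compound) in Neuro2A cells stimulated 20 min with 6 nM IGF at 37 deg C. After lysis, Ser473-phosphorylated Akt read by HTRF (ex 330 nm, em 615/665 nm) as the 665/615 ratio.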
CtBP-E1A inh: blocks the CtBP interaction with E1A. activity change, % (test concentration not listed). AID 651724. AlphaScreen GST-E1A/His-CtBP binding, 1536-well; hits give low values. 340,000 tested, 0.49% active
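AlphaScreen with 125 nM GST-E1A and 125 nM His-CtBP (5X stocks) in Tris pH 8.0, 300 mM NaCl, BSA, Tween 20, TCEP. Compounds preincubated 2 h at 37 deg C, then glutathione donor/nickel acceptor beads added for 1 h at 37 deg C in dark.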
Six1-Eya2 inh: blocks human Six1 binding to Eya2; Q15475+O00167; AlphaScreen GST-Six1/His-Eya2 binding, biochemical; hits give low values; activity change, % (concentration not given with the values); 360,000 tested, 0.56% active; AID 651725
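GST-Six1 + His-Eya2 (5X stock: 250/500 nM); Tris pH 8.0, 300 mM NaCl, 0.05% BSA, 0.02% Tween 20; GSH donor/Ni acceptor beads; 1 h 37 °C dark; AlphaScreen readout.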
PI5P4Ka inh: inhibitors of human PI5P4K alpha. PI5P4Kalpha enzyme, ADP-Glo luminescence, 60 min; hits give low values. P48426. 330,000 tested, 1.2% active. AID 652105. max response, %; active = max response of -50% or lower; inconclusive = between -30% and -50%; inactive = -30% or higher; also: value at the top dose of about 77 µM
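Single end-point luminescence (ADP-Glo) quantified ADP from PI5P4Kalpha turnover; ATP 5 microM final, 1 h at RT, 0.1% CHAPS and 0.28 mM EGTA in HEPES pH 7.4.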
* = called active by the depositor; i = inactive; ? = inconclusive; / = no result shown. Only some compounds are listed: those with a hit (about 1.8% of all), similar ones and a draw of the others. Rule as the data show it, unless noted: active = activity change below about -65%; inconclusive = mostly about -30% to -63%; inactive = weaker than that. Unless noted, % is scaled to controls: 0 for no effect and ±100 for the full control effect.

SMILES	PI4K2A block	pAkt inh	CtBP-E1A inh	Six1-Eya2 inh	PI5P4Ka inh
COC(=O)CCCC1=CC2=CC(=O)C(C)(OC(=O)c3cccs3)C(=O)C2=CN1CCCOC(C)C (configuration not stated)	-12.0	i	-5.8	-5.7	2.0
Cn1c(N)c(C(=O)COC(=O)C2CCCC2)c(=O)n(C)c1=O	1.0	i	1.7	-2.2	-0.5
COc1cc(OC)c(-c2c3cc(O)c(=O)cc-3oc3cc(O)c(O)cc23)cc1OC	-16.6	i	-0.4	?	-29.6
O=C(O)Cn1c2ccccc2c2n[nH]c(=S)nc21	-3.5	i	-16.1	-0.2	-55.9*
COc1cccc(C2C(C(=O)c3sc(C)nc3C)=C(O)C(=O)N2CCN2CCOCC2)c1OC (configuration not stated)	5.9	-121.7%*	-0.1	10.9	-4.3
CN(C)c1ccc(-c2c(-c3ccc4c(c3)OCO4)noc2-c2ccsc2)cn1	-2.5	i	-1.1	-15.5	8.2
CCOC(=O)C(O)(NC(=O)c1cccnc1)C(F)(F)F (configuration not stated)	0.3	i	-3.3	-1.6	0.3
O=C(O)CSc1ncnc2scc(-c3ccccc3)c12	-2.0	i	4.2	11.1	-76.5*
O=C(c1ccc(Br)o1)N1CCN(C/C=C/c2ccccc2)CC1	0.4	-108.5%*	-2.9	-12.3	-2.5
O=C(/C=C/c1ccco1)Nc1nc(-c2ccccc2)cs1	1.0	i	0.3	-0.9	-4.9
O=C(Nc1cccc(C(=O)OCc2cc(=O)n3ccsc3n2)c1)c1ccc(F)cc1	0.8	/	/	/	/
O=C(NC1CCCCC1)NC1CCN(CC(=O)N2CCOCC2)CC1	26.3	-107.1%*	-0.3	2.2	9.0
Clc1cnc(N/N=C/c2cccs2)c(Cl)c1	-7.6	-103.8%*	21.4	13.4	8.3
Cn1c(SCC(=O)NCc2ccc3c(c2)OCO3)nnc1-c1cccs1	-3.3	i	1.7	2.5	-4.2
O=C(O)c1cccc2c1C(=O)c1ccccc1C2=O	12.8	i	-1.7	1.0	-0.5
CCOc1ccccc1CNC(=O)CCCn1ncn2c(cc3occc32)c1=O	-7.0	i	/	5.5	-0.4
CCOC(=O)C(NC(=O)c1ccccc1)(Nc1cc(C)on1)C(F)(F)F (configuration not stated)	-0.9	-129.4%*	2.6	2.9	-5.8
CCOC(=O)C1=C(C)N(CCCCCC(=O)O)C(=O)NC1c1ccc(Cl)cc1 (configuration not stated)	1.1	i	1.8	-0.1	-7.2
COc1ccc2nc(/N=C\N(C)C)sc2c1	0.7	i	-0.2	3.0	-2.9
O=[N+]([O-])c1ccc(O)c(/C=N/NC(=S)Nc2ccc(Cl)cc2Cl)c1	8.9	i	-21.8	-16.8	-65.6*
O=C(NN=Cc1cc([N+](=O)[O-])ccc1O)c1cccc2ccccc12	-3.5	i	-3.4	-91.6*	5.8
Cc1ccc(OCCn2c(CCCO)nc3ccccc32)cc1	4.4	-105.9%*	0.9	2.5	1.5
O=C1NN(c2cccc(Br)c2)C(=O)/C1=C\c1ccc(O)cc1	-12.4	i	/	-1.0	-51.3*
Cc1ccc(NC(=O)CC2Nc3cccc4cccc(c34)NC2=O)cc1 (configuration not stated)	-23.7	/	/	/	/
COc1ccc(NC(=O)N[C@@H](CCSC)C(=O)O)cc1OC	3.1	i	6.8	8.6	8.5
SMILES	PI4K2A block	pAkt inh	CtBP-E1A inh	Six1-Eya2 inh	PI5P4Ka inh
CC(=O)c1ccc(N2CC(C)(C)C2=O)cc1	4.9	i	2.3	4.7	-4.6
C[C@@H]1CN([C@H](C)CO)C(=O)c2cc(Br)cnc2O[C@@H]1CN(C)Cc1ccc(-c2ccccc2)cc1	0.3	i	-5.3	-0.2	4.3
O=[N+]([O-])c1ccccc1/C=C\C=N\N1CCN(c2ccccc2)CC1	1.8	i	-22.5	-66.5*	12.0
CC(C)CNC(=O)c1ccccc1NC(=O)Nc1ccccc1	4.5	-105.4%*	3.0	3.7	2.6
CCc1ccc(CCC(=O)Nc2sc(C)c(C)c2C(=O)OC)o1	-6.9	-91.1%*	1.2	-2.8	/
COc1cccc(C2C3=C(CCCC3=O)Nc3[nH]n(-c4ccccc4)c(=O)c32)c1 (configuration not stated)	1.1	i	-0.4	-5.8	-4.0
N=C1/C(=C/c2coc3ccccc3c2=O)C(=O)N=C2SC(c3ccco3)=NN12	-28.0	i	?	-28.9	-77.6*
Clc1ccccc1OCc1nn[nH]n1	-5.1	i	4.4	4.2	-1.8
CCOc1ccccc1N1CC(C(=O)Nc2nccs2)CC1=O (configuration not stated)	0.3	-123.6%*	0.6	5.0	-10.5
NC1=NN=C(N2N=C(c3ccco3)CC2(O)C(F)(F)F)n2ncnc2C1 (configuration not stated)	-14.8	i	20.9	-70.7*	4.2
Cc1sc2nc[nH]c(=S)c2c1-c1ccccc1	-2.7	i	-7.9	-13.8	-23.6
NC(CO)c1csc(NC(=O)Nc2cccc(Cl)c2)n1 (configuration not stated)	9.7	i	?	?	13.3
c1ccc([C@H]2CN3C(=N2)Sc2ccccc23)cc1	-4.6	i	4.9	0.6	-20.2
CCOC(=O)CC1C(=O)NCCN1S(=O)(=O)c1ccc(F)cc1 (configuration not stated)	-0.6	i	-3.5	-0.6	2.7
O=C(N/N=C/c1ccc([N+](=O)[O-])o1)c1ccc(NS(=O)(=O)c2cccs2)cc1	-5.8	i	?	8.0	-61.8*
COc1ccc(NC(=O)CCCOc2cc(=O)n(C)c3ccccc23)c(OC)c1	1.3	/	/	/	/
O=C1CC(NCC2CCCO2)C(=O)N1c1ccc(Cl)cc1 (configuration not stated)	-0.8	i	/	3.0	2.0
CCOC1=C/C(=C/c2c(N)n3nc(CC(=O)N4CCCC4)sc3nc2=O)C=CC1=O	2.2	i	-20.2	-6.6	-54.7*
COc1ccc(-c2oc(=O)c3cc(OC)c(OC)cc3c2/C=C/c2cccc([N+](=O)[O-])c2)cc1	1.7	i	-11.3	3.1	-2.3
Cc1noc(C)c1CSc1nnc(-c2c[nH]c3ccccc23)n1-c1ccc(Cl)cc1	4.1	-114.8%*	3.2	12.2	-9.1
CCOC(=O)C1CCN(C(=O)N2CCOCC2)CC1	-89.7*	i	4.0	3.2	-5.5
COc1ccc(N2CCN(CCCNC(=O)CN3CCN(Cc4ccccc4C)C3=O)CC2)cc1	-15.8	-111.2%*	-25.2	-22.4	1.0
c1ccc(-c2cccc(-c3ccccn3)n2)nc1	-8.8	i	-101.4*	-91.4*	/
COc1ccc(C2=NOC(C)(c3nnc(-c4ccncc4)o3)C2)cc1 (configuration not stated)	-60.1*	i	/	5.1	5.0
N#CCC(N)=C(C#N)C#N	2.8	i	-18.2	-26.4	-75.5*

Assay outcomes: PubChem, National Center for Advancing Translational Sciences (NCATS)
